Experimental data: PubChem BioAssay
The source made the active and inactive calls.

Legend:
[1] = binders of probe aFSTL3 on microarray, primary screen, stem cell growth factor project, biochemical, small-molecule microarray, fluorescence 635/667 (AID 1064); settings: higher = more signal;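 further: measures binding of the biotinylated anti-FSTL3 antibody to printed compounds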
[2] = binders from COS7 lysate, DM2A8 probe, primary screen, torsin A project, cell lysate, small-molecule microarray, fluorescence 635/667 (AID 1065); settings: higher = more signal, COS7 lysate expressing mutant human TOR1A
[3] = binders of probe aFGF2 on microarray, primary screen, stem cell growth factor project, biochemical, small-molecule microarray, fluorescence 635/667 (AID 1067); settings: higher = more signal;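 further: measures binding of biotinylated aFGF2 protein to printed compounds on slides; z-score merges feature fluorescence and signal-to-noise across triplicate slides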
[4] = binders of probe aFGF10 on microarray, primary screen, stem cell growth factor project, biochemical, small-molecule microarray, fluorescence 635/667 (AID 1071); settings: higher = more signal;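 further: score merges 667 nm spot intensity and signal to noise from triplicate slides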
[5] = target: Neurogenic locus notch homolog protein 2 (Homo sapiens) (UniProt Q04721); test: Notch2 binders on small-molecule microarrays, primary screen, biochemical, small-molecule microarray, 635 nm fluorescence, stem cell growth factors (AID 1073); settings: Notch2 binding, higher = more signal
[6] = target: Pro-neuregulin-1, membrane-bound isoform (Homo sapiens) (UniProt Q02297); test: NRG1 binders on small-molecule microarrays, primary screen, psychiatric disease protein project, biochemical, small-molecule microarray, fluorescence 635/667 (AID 1075); settings: NRG1 binding, 635 nm fluorescence, higher = more signal;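 further: score combines 667 nm spot fluorescence with signal to noise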
[7] = tested on: Neuregulin-1 EGF-like domain; test: binders of neuregulin-1 EGF-like domain, primary screen, biochemical, small-molecule microarray, 635 nm fluorescence (AID 1081); settings: small-molecule microarray binding, higher = more signal;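 further: binding of the protein to compounds printed on small-molecule microarray slides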
[8] = FRG1 promoter luciferase signal modulators, primary screen, FRG1 inhibition for FSHD, cell-based, C2C12 myotubes, firefly/Renilla luciferase, luminescence (AID 1084); settings: higher = more signal, called active from +8 up or from −8 down
[9] = binders of probe aFST on microarray, primary screen, stem cell growth factor project, biochemical, small-molecule microarray, fluorescence 635/667 (AID 1086); settings: higher = more signal;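 further: score merges 667 nm fluorescence with signal-to-noise of each printed compound spot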
[10] = binders of probe aHhip on microarray, primary screen, stem cell growth factor project, biochemical, small-molecule microarray, fluorescence 635/667 (AID 1087); settings: higher = more signal;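 further: score merges spot fluorescence at 667nm with spot signal to noise ratio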
[11] = tested on: PRMT1 (protein arginine N-methyltransferase 1); test: PRMT1 binders on small-molecule microarrays, primary screen, biochemical, small-molecule microarray, 635 nm fluorescence (AID 1088); settings: small-molecule microarray binding, higher = more signal;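 further: binding of Prmt1 protein to compounds spotted on small-molecule microarray slides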
[12] = yeast growth modulation, basal conditions, primary screen, YJM789 clinical isolate, OD600, 24 h (AID 1089);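 further: growth of clinical yeast isolate S. cerevisiae YJM 789 seeded 1000 cells per well; test concentration not given here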; settings: S. cerevisiae YJM789 growth, higher = more signal, called active from +8 up or from −8 down
[13] = fission yeast growth modulation, primary screen, strain 972, OD600, 24 h, no modulator (AID 1090);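 further: basal condition with compound alone and no growth modifier present; test concentration not given here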; settings: S. pombe 972 growth, higher = more signal, called active from +8 up or from −8 down
[14] = S. cerevisiae growth modulation with rapamycin, primary screen, strain BY4716, OD600, 96 h (AID 1091); settings: higher = more signal, called active from +8 up or from −8 down; further: test concentration not given here
[15] = target: Torsin-1A-interacting protein 2 (Homo sapiens) (UniProt Q8NFQ8); test: LULL1 binders on small-molecule microarray, primary screen, cell lysate, human LULL1 lysate, 635/667 nm fluorescence (AID 1092); settings: hLULL1 lysate binding, 635 nm fluorescence, higher = more signal;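 further: probe is lysate of COS7 cells overexpressing human LULL1; score merges per-feature 667 nm fluorescence with signal-to-noise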
[16] = E. coli growth modulation, two-sided OD650, primary screen, E. coli filamentation project, strain DRC41, 24 h (AID 1093); settings: OD650, 24 h, higher = more signal, called active from +8 up or from −8 down;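 further: MC1000 strain lacking acrAB efflux and sulA so SOS filamentation is blocked; test concentration not given here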
[17] = small-molecule microarray binders of probe aLefty2, primary screen, biochemical, biotinylated probe, 635/667 nm fluorescence (AID 1094); settings: higher = more signal;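 further: score merges spot fluorescence near 667 nm with spot signal-to-noise ratio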
[18] = tested on: Noggin (protein binding on small-molecule microarray); test: Noggin binders on small-molecule microarray, primary screen, biochemical, 635/667 nm fluorescence (AID 1095); settings: 635 nm fluorescence, higher = more signal;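 further: score merges 667 nm feature fluorescence with signal to noise over triplicate slides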
[19] = target: Neurogenic locus notch homolog protein 3 (Homo sapiens) (UniProt Q9UM47); test: NOTCH3 binders on small-molecule microarray, primary screen, biochemical, 635/667 nm fluorescence (AID 1096); settings: NOTCH3 binding, 635 nm fluorescence, higher = more signal
[20] = small-molecule microarray binders of probe aEGFR, primary screen, biochemical, biotinylated probe, 635/667 nm fluorescence (AID 1097); settings: higher = more signal;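 further: probe is a biotinylated anti-EGFR antibody binding compounds printed on slides; score combines fluorescence near 667 nm and signal to noise of each spot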

Pro-neuregulin-1, membrane-bound isoform (Homo sapiens), sequence (Q02297 whole entry, looked up, the tested form may be a part, canonical isoform): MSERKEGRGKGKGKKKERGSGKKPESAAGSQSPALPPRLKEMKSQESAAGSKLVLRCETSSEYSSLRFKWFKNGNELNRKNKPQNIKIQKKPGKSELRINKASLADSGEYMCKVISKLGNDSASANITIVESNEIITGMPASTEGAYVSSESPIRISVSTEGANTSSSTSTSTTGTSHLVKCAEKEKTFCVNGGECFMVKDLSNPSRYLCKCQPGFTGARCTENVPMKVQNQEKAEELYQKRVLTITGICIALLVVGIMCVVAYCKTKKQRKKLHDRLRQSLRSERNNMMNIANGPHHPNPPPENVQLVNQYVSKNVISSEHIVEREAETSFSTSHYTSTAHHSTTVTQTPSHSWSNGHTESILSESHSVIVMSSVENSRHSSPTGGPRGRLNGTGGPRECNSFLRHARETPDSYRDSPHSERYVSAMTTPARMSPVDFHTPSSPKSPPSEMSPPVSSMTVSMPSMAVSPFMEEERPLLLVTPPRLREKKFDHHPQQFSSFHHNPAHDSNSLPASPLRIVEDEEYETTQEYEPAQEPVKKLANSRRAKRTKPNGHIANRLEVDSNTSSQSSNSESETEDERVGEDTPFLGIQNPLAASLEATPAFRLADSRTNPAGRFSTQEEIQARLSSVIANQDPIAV
Neurogenic locus notch homolog protein 2 (Homo sapiens), sequence (Q04721 whole entry, looked up, canonical isoform): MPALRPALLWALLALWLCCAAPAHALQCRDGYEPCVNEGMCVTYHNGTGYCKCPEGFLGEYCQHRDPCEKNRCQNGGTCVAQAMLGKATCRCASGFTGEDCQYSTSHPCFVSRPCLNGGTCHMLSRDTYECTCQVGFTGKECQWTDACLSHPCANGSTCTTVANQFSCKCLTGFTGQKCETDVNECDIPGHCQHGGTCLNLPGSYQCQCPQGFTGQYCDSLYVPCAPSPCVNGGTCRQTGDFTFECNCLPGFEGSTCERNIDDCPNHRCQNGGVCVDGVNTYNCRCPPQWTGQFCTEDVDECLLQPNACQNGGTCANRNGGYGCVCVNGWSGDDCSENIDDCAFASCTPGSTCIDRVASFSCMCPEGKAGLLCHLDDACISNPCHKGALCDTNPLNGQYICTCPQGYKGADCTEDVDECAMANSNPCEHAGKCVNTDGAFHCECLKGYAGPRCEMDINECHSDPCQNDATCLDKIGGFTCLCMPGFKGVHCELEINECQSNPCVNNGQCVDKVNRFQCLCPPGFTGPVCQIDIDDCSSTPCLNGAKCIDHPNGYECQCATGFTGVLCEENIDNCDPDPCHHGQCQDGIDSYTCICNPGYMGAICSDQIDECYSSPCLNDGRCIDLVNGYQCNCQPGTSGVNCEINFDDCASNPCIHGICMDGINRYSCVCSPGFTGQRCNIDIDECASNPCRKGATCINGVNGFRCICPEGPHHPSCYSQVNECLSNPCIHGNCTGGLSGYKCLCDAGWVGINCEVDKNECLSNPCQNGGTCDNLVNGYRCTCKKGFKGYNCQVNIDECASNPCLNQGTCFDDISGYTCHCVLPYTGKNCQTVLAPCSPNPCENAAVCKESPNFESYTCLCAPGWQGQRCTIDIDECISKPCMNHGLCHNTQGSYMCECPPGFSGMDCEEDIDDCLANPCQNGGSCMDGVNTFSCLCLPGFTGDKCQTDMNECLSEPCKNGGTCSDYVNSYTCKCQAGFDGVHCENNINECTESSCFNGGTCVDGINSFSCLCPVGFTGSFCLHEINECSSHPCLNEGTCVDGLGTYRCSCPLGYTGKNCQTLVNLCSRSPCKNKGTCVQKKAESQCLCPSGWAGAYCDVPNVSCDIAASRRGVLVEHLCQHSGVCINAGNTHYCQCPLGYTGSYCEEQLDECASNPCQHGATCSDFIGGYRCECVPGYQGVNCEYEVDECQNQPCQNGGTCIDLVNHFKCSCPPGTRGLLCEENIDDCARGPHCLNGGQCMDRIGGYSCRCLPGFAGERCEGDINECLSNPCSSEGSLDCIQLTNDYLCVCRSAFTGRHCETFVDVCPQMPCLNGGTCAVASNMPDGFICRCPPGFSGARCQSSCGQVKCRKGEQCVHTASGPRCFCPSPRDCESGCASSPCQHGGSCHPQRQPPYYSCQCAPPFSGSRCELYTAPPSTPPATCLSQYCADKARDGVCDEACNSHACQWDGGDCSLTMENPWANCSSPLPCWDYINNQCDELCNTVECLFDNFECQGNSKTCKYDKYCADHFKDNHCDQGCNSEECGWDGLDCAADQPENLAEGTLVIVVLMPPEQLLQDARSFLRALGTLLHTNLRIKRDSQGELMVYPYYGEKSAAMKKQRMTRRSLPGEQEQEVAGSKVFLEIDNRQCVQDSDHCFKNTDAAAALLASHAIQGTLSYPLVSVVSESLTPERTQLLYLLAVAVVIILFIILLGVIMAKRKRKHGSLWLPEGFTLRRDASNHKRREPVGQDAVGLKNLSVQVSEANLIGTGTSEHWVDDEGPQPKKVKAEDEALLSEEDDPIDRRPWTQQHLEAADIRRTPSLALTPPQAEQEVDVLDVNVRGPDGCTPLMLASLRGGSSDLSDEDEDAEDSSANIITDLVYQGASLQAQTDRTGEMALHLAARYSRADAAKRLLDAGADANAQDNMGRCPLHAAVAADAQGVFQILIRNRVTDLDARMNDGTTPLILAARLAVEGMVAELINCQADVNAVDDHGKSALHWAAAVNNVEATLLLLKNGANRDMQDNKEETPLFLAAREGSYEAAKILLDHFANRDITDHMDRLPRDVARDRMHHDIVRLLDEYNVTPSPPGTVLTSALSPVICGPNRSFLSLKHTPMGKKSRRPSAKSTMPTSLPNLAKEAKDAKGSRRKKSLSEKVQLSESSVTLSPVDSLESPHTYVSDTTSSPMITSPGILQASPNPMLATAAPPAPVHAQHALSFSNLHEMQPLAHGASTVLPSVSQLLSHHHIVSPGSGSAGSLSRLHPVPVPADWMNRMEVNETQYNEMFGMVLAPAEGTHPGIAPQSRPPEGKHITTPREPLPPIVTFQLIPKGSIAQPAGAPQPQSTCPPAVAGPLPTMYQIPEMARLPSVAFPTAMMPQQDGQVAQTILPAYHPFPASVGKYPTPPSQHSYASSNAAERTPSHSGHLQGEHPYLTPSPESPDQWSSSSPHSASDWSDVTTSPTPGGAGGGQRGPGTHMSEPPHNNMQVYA
Torsin-1A-interacting protein 2 (Homo sapiens), sequence (Q8NFQ8 whole entry, looked up): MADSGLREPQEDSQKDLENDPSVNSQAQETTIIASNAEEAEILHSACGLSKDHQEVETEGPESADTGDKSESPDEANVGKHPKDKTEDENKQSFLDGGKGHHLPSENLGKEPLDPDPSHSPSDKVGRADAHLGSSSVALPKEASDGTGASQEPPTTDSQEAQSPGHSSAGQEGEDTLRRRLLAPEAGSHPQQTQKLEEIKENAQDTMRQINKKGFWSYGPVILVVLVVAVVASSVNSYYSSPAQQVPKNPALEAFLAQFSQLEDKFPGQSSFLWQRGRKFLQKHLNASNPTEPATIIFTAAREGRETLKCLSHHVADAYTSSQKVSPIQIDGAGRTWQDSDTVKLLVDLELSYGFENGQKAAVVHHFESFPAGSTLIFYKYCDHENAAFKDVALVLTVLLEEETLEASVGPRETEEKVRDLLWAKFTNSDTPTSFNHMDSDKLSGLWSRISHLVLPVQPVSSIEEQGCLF

Compound	composite z-score [1]	composite z-score [2]	composite z-score [3]	composite z-score [4]	composite z-score [5]	composite z-score [6]	composite z-score [7]	z-score [8]	composite z-score [9]	composite z-score [10]	composite z-score [11]	z-score [12]	z-score [13]	z-score [14]	composite z-score [15]	z-score [16]	composite z-score [17]	composite z-score [18]	composite z-score [19]	composite z-score [20]
CC(C)c1nc2cc(Br)ccc2c(=O)o1	-0.404	0.109	0.0013	0.58	1.39	1.21	0.565	0.604 (inactive)	0.689	-0.146	-0.0152	-0.0363 (inactive)	0.347 (inactive)	-0.26 (inactive)	2.97	0.501 (inactive)	-0.0823	0.0534	0.567	-0.0535
CN(C)c1ccc(C(O)C2C=CC3C(=O)N(Cc4ccccc4)C(=O)C3N2n2cnnc2)cc1 (stereo not given)	0.0652	0.0666	-0.0303	0.0521	0.0282	-0.161	-0.103	-1.18 (inactive)	0.198	0.244	-0.765	-1.24 (inactive)	0.396 (inactive)	-0.528 (inactive)	0.0442	0.372 (inactive)	0.123	0.359	-0.139	-0.0649
CC1CC/C=C\[C@H]2OC34C=CCN(Cc5ccccc5)C(=O)[C@H]3N(CCCCCCO)C(=O)[C@@H]4C2C(=O)O1 (stereo not given in full)	0.261	0.96	-0.116	-0.994	-0.763	1.91	1.19	-0.1 (inactive)	-0.696	-0.226	0.661	-0.617 (inactive)	-0.623 (inactive)	-0.482 (inactive)	2.31	0.246 (inactive)	-0.163	-1.78	-0.397	-0.0773
CC=CC(O)C1C=CC2C(=O)NC(=O)C2N1Nc1ccc(Cl)cc1Cl (stereo not given)	0.389	0.453	-0.0074	0.647	0.662	1.01	0.669	0.035 (inactive)	0.114	-0.0645	-0.193	-6.04 (inactive)	-2 (inactive)	0.624 (inactive)	2.28	-1.13 (inactive)	0.0598	-0.376	0.0204	-0.148
CO[C@H]1O[C@H](CO)[C@@H](OC(=O)Nc2ccc3c(c2)OCO3)[C@H](OC(=O)Nc2ccccc2-c2ccccc2)[C@H]1OC(=O)Nc1ccccc1-c1ccccc1	0.22	0.873	0.007	1.26	1.44	0.96	1.18	0.124 (inactive)	0.189	0.0749	1.54	2.5 (inactive)	2.11 (inactive)	2.28 (inactive)	3.35	0.566 (inactive)	0.0164	0.546	0.624	0.29
O=C1N(Cc2ccccc2)c2ccccc2C[C@@]12COC(c1ccc(OCCCO)cc1)=N2	0.689	0.445	-0.0592	0.979	0.984	1	1.23	-1.14 (inactive)	0.361	-0.0237	1.56	-0.91 (inactive)	-1.56 (inactive)	2.83 (inactive)	3	1.54 (inactive)	0.249	1.07	0.944	-0.0238
Cc1ccc(N2C(=O)c3ccccc3[C@](C)(C(=O)NCCCN(C)C)[C@@H]2c2ccc(CO)cc2)nc1	0.908	-0.109	-0.1	-0.436	-0.676	-0.114	0.582	1.36 (inactive)	0.423	-0.236	0.409	-0.903 (inactive)	-0.808 (inactive)	-1.51 (inactive)	2.93	-0.677 (inactive)	-0.0405	-0.817	-0.681	-0.209
O=C(NCCN1CCOCC1)[C@@H]1c2ccccc2C(=O)N(Cc2ccc(OC(F)(F)F)cc2)[C@H]1c1ccc(CO)cc1	0.224	0.751	-0.0531	-0.315	0.0161	-0.181	0.569	-1.39 (inactive)	-0.236	-0.0645	1.19	-1.58 (inactive)	-0.748 (inactive)	-0.846 (inactive)	3.09	0.0461 (inactive)	-0.0766	0.0807	-0.0807	-0.126
CCOC(=O)C1=CC[C@@H](c2ccc(OC)cc2)N(S(=O)(=O)c2ccc(C)cc2)[C@H]1CC	-0.295	0.495	-0.067	0.398	1.66	1.13	1.11	-3.47 (inactive)	1.14	-0.0645	1.56	-1.48 (inactive)	0.971 (inactive)	0.879 (inactive)	3.05	0.66 (inactive)	0.0319	0.0635	1.08	-0.0157
CCN(CC)c1ccc(N2CC=CC34O[C@@H]5C=CCCOC(=O)C5[C@H]3C(=O)N(C(C)CO)[C@@H]4C2=O)cc1 (stereo not given in full)	0.221	0.864	-0.0627	-0.227	-0.371	0.415	1.36	0.725 (inactive)	-0.0426	-0.34	1.05	-1.01 (inactive)	-1.6 (inactive)	-0.399 (inactive)	2.11	-0.42 (inactive)	0.0815	0.524	0.61	-0.0702
